# Source: PubChem
# The list is not random: actives were taken first. Their share in the collection is about 27%.
# CYP2C9 activ: CYP2C9 (human) activation | activation factor at 5 µM | 96,000 tested, 1.4% active | recombinant CYP2C9, luciferin-H conversion, luminescence; stronger effect = higher value; factor 1 = untreated enzyme, 0 = blocked | P11712;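 active means activation factor of 2 or more for CYP2C9 at a 5 µM dose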;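 further: 0 = sulfaphenazole-blocked wells and 1 = vehicle-only wells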
# sEH act: soluble epoxide hydrolase (human) activation; P34913; purified human sEH enzymatic activity, activator screen; activation, % at 2 µM; 91,000 tested, 0.04% active; AID 717; in the data active means activation above about 37%
# sEH inhibitor: blocks human soluble epoxide hydrolase activity; P34913; recombinant human sEH enzymatic activity assay; inhibition, % at 2 µM; 91,000 tested, 0.34% active; in the data active means inhibition above about 80%
# CYP2C9 inh: blocks human cytochrome P450 2C9; inhibition, % at 5 µM; 96,000 tested, 20% active; AID 777; P11712; CYP2C9 Supersomes, luciferin-H conversion, luminescence;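 active means blocking of liver enzyme CYP2C9 beyond about 50% at 5 µM, limit read from the data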
# CYP2C19 inh: human CYP2C19 inhibition; P33261; CYP2C19 Supersomes, luciferin-H EGE luminescence, 30 min; inhibition, % at 5 µM; 96,000 tested, 21% active; AID 778;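 active means CYP2C19 inhibition above a set limit at 5 µM in the primary screen, cut at about 50% in these data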;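 further: plate controls were negative control wells for no effect and 2.5 mM tranylcypromine positive control for full effect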
# Target sequence (P33261 whole entry, looked up): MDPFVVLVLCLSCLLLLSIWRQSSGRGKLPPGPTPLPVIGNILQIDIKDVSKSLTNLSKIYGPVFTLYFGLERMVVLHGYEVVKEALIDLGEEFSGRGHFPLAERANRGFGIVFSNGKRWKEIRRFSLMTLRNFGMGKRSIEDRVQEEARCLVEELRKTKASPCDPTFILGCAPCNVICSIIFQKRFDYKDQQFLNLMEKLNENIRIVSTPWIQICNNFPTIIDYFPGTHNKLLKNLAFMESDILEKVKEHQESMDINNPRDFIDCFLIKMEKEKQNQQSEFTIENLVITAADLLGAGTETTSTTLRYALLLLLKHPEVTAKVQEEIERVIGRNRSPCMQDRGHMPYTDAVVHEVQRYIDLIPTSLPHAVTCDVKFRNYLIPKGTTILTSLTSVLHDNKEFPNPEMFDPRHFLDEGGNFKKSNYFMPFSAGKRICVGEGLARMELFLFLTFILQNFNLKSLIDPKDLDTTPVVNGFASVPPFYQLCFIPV
# CYP2C19 activ: increases human CYP2C19 enzyme activity; 96,000 tested, under 10 active; P33261; activation factor at 5 µM; recombinant CYP2C19, luciferin-H EGE luminescence; stronger effect = higher value; 0 = fully inhibited enzyme, 1 = untreated enzyme;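 active means activation factor of at least 2 at 5 µM in the primary screen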;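 further: 0 = wells with 2.5 mM tranylcypromine and 1 = vehicle-only wells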
# Numbers without * were called inactive; x = no result shown.
SMILES,CYP2C9 activ,sEH act,sEH inhibitor,CYP2C9 inh,CYP2C19 inh,CYP2C19 activ
COC(=O)CSc1nc2sc3c(c2c(=O)n1C1CCCCC1)CCN(C)C3,0.5,-6,7,52*,78*,0.2
CCOC(=O)c1c(C)[nH]c(C)c1C(=O)COC(=O)c1ccc(Cl)c(S(=O)(=O)NCc2ccccc2)c1,0.2,-11,12,80*,82*,0.2
O=C(Nc1nccs1)C1C2/C=C\CCCCC21 (stereo not drawn),0.8,-13,15,18,1,1
CC(=O)N1CCc2cc(S(=O)(=O)NCCC(=O)Nc3ccc4c(c3)OCCO4)ccc21,0.6,x,x,37,2,1
Clc1ccc2nc(SCc3nnc(-c4ccccc4)o3)[nH]c2c1,0.2,3,-4,76*,86*,0.1
COc1cc(CNn2cnnc2)ccc1OCC(=O)NC(C)(C)C,1.1,-9,6,-6,-11,1.1
CC1CCC(NC(=O)c2cnccn2)CC1 (stereo not drawn),0.7,10,-8,35,23,0.8
CCN1CCN(Cc2c(C)[nH]c3ccc(OC)cc3c2=O)CC1,1.1,0,-2,-10,8,0.9
Cc1nc(P(=O)(c2ccccc2)c2ccccc2)c(N2CCOCC2)o1,0.7,-2,2,26,0,1
Cn1c(SCc2nn[nH]n2)nc2c1c(=O)n(Cc1ccccc1Cl)c(=O)n2C,0.5,10,-11,55*,-4,1
COc1ccc(/C=C2\N=C(SC)NC2=O)cc1,0.9,17,-15,14,7,0.9
Cc1ccc2cc(C#N)c(N3CCCN(S(=O)(=O)c4ccc(F)cc4)CC3)nc2c1,x,-11,15,x,x,x
N#C/C(=C\c1cc([N+](=O)[O-])c(N2CCOCC2)cc1N1CCOCC1)c1nc2ccccc2[nH]1,0,2,-5,97*,91*,0.1
O=c1c2[nH]c3ccc(Br)cc3c2ncn1CCCn1ccnc1,0.1,-18,19,89*,82*,0.2
Cc1ccc(S(=O)(=O)Oc2cccc(N3C(=O)C4CC=CCC4C3=O)c2)cc1 (stereo not drawn),1.4,5,-5,-38,16,0.8
COc1ccc(OC)c(S(=O)(=O)NCC2CCCO2)c1 (stereo not drawn),1,x,x,2,20,0.8
Cc1ccc(CNC(=O)CSc2nc3ccsc3c(=O)n2NC(=O)c2ccccc2)cc1,0.4,13,-14,64*,4,1
CCOc1ccc(NS(=O)(=O)c2ccc(OCC)c3ncccc23)cc1,0.3,-2,1,68*,25,0.8
CC(C)(C)n1nnnc1C(c1cc2cc3c(cc2[nH]c1=O)OCO3)N1CCN(c2ccccc2)CC1 (stereo not drawn),0.6,-4,4,39,2,1
COc1cc(-c2cc(N)n(S(=O)(=O)c3ccccc3)n2)cc(OC)c1OC,0,-2,-1,98*,96*,0
Nn1c(SCC(=O)NCc2ccccc2)nnc1C1CC1,0.8,-11,11,19,12,0.9
CCCCOC(=O)CCc1nc2ccccc2[nH]c1=O,0.7,3,-5,31,73*,0.3
O=C(O)c1ccc(Sc2nnnn2-c2ccccc2)c([N+](=O)[O-])c1,0.9,-11,10,10,-1,1
CCOC(=O)c1cc2c(=O)n3ccccc3nc2n(C(C)C)c1=NC(=O)c1ccncc1,0.5,-1,2,48,65*,0.4
CCC(Oc1ccccc1)C(=O)N1CCN(c2ccccn2)CC1 (stereo not drawn),0.1,10,-5,85*,79*,0.2
SMILES,CYP2C9 activ,sEH act,sEH inhibitor,CYP2C9 inh,CYP2C19 inh,CYP2C19 activ
O=C(COC(=O)c1ccc[nH]c1=O)NCC1CCCO1 (stereo not drawn),x,4,0,x,x,x
CC(=O)N1CCc2cc(S(=O)(=O)NCCC(=O)Nc3cccc(C)c3C)ccc21,1.1,x,x,-8,6,0.9
COC(=O)c1ccccc1OC(=O)c1ccc(Br)o1,0.8,-5,5,16,76*,0.2
COC(=O)CCc1c(C)[nH]c(C(=O)OCc2ccccc2)c1C,0.6,5,0,36,62*,0.4
c1ccc2c(c1)CCN(c1ncnc3c1[nH]c1ccccc13)C2,0.1,x,x,95*,95*,0
O=C(c1ccc(S(=O)(=O)Nc2ccc(F)cc2)cc1)N1CCN(C(=O)c2ccco2)CC1,0.3,-8,10,75*,44,0.6
CC(=O)NCCn1c(SCc2ccccc2C)nc2ccccc2c1=O,0,4,-3,98*,79*,0.2
CCCC12CN3CC(C)(CN(C1)C3c1ccc3c(c1)OCO3)C2=O (stereo not drawn),1.3,-10,14,-25,73*,0.3
CC(C)(Oc1ccc(Br)cc1)C(=O)N1CCc2ccccc21,0.8,-9,6,18,21,0.8
Cc1cc(NC(=O)CCCSc2nc(-c3ccco3)cc(C(F)(F)F)n2)no1,0.8,-8,7,21,8,0.9
O=C(O)CCSc1nnnn1-c1ccccc1,1.1,-9,10,-14,-14,1.1
Cn1cccc1Cc1nnc(SCC(=O)N2CCN(c3ccccc3)CC2)n1-c1ccc(F)cc1,0.9,x,x,12,9,0.9
CCCCn1cnc2c1c(=O)[nH]c(=O)n2CCCC,0.9,2,1,15,31,0.7
Cc1cc(C)n(-c2ccc(Cl)c(C(=O)Nc3ccc(-c4nnc5n4CCCCC5)cc3)n2)n1,0.9,x,x,15,18,0.8
O=C(Nc1ccc2nc3n(c(=O)c2c1)CCCCC3)c1ccccn1,0.5,x,x,53*,14,0.9
CO/N=C(/CS(=O)Cc1ccc(Cl)cc1)c1ccc(Cl)cc1 (stereo not drawn),0.4,x,x,56*,96*,0
Nc1ncn(C(=O)c2ccco2)n1,1,x,x,-4,-7,1.1
Cc1nc2ccccc2n1-c1ccccc1,0.6,x,x,40,67*,0.3
COc1cccc(-c2nn3c(-c4cccc(C)c4)nnc3s2)c1,0.2,x,x,76*,89*,0.1
COc1ccc(/C=N/NC(=O)C(=O)NCc2cccnc2)cc1OC,1,-8,9,-2,-6,1.1
O=C(CSc1nc2ccncc2[nH]1)Nc1ccccc1C(F)(F)F,0.5,x,x,48,60*,0.4
NNC(=O)c1cccc(COc2ccccc2Br)c1,0.2,-66,67,78*,98*,0
O=C1CSC(c2ccc(F)cc2)N1c1nnc(C23CC4CC(CC(C4)C2)C3)s1 (stereo not drawn),0.6,0,2,42,41,0.6
COc1ccc(C2CC(=O)N3CN(c4ccc(C)c(Cl)c4)CSC3=C2C#N)cc1 (stereo not drawn),0,7,-6,98*,77*,0.2
COc1ccc(/C=N/NC(=O)c2[nH]ncc2Br)c(OC)c1,2*,-8,8,-105,36,0.6
COc1ccc(OCCCn2c(=O)oc3ccccc32)cc1,x,8,-5,x,x,x
CC(C)(C)NC(=O)CSc1nccn1Cc1ccccc1,0.9,-7,7,12,44,0.6
CC1CCN(C(=O)c2cc(-c3ccccc3O)on2)CC1,1.2,7,-5,-19,67*,0.3
